# Experimental data as given in the supplement of paper PMC8728848.
# This excerpt belongs to a sample that is enriched for the strongest signals.
# Legend:
# Test in all cases: glycan array binding signal (z-score within array); higher = stronger binding
# [1] = tested on: Gal(b1-4)GlcNAc(b1-2)Man(a1-3)[Gal(b1-4)GlcNAc(b1-2)][GlcNAc(b1-4)]Man(b1-4)GlcNAc(b1-4)GlcNAc; conditions: glycan notation: IUPAC condensed, linker removed
# Summary of the method: (§1)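 Glycan array binding is given as a within-array Z-score, which can be read as non-binding when negative. The arrays, 3228 of them, came from the Consortium for Functional Glycomics database and were retained only where the protein sequence was available. Z-scores were averaged across arrays of the same protein sequence at different concentrations or buffers and across linkers.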
# [2] = tested on: Gal(b1-4)GlcNAc(b1-3)[Gal(b1-4)GlcNAc(b1-6)]Gal(b1-4)GlcNAc; conditions: glycan notation: IUPAC condensed, linker removed
# Summary of the method: as §1
# [3] = tested on: Gal(b1-4)GlcNAc(b1-2)[Gal(b1-4)GlcNAc(b1-4)]Man(a1-3)[Gal(b1-4)GlcNAc(b1-2)[Gal(b1-4)GlcNAc(b1-6)]Man(a1-6)]Man(b1-4)GlcNAc(b1-4)GlcNAc; conditions: glycan notation: IUPAC condensed, linker removed
# Summary of the method: as §1
# [4] = tested on: Gal(b1-4)GlcNAc(b1-2)[Gal(b1-4)GlcNAc(b1-4)]Man(a1-3)[GlcNAc(b1-4)][Gal(b1-4)GlcNAc(b1-2)Man(a1-6)]Man(b1-4)GlcNAc(b1-4)GlcNAc; conditions: glycan notation: IUPAC condensed, linker removed
# Summary of the method: as §1
# [5] = tested on: Gal(b1-4)GlcNAc(b1-3)Gal(b1-4)GlcNAc(b1-2)Man(a1-3)[Gal(b1-4)GlcNAc(b1-3)Gal(b1-4)GlcNAc(b1-2)Man(a1-6)]Man(b1-4)GlcNAc(b1-4)GlcNAc; conditions: glycan notation: IUPAC condensed, linker removed
# Summary of the method: as §1
# [6] = tested on: Gal(b1-4)GlcNAc(b1-3)Gal(b1-4)GlcNAc(b1-3)Gal(b1-4)GlcNAc(b1-2)Man(a1-3)[Gal(b1-4)GlcNAc(b1-3)Gal(b1-4)GlcNAc(b1-3)Gal(b1-4)GlcNAc(b1-2)Man(a1-6)]Man(b1-4)GlcNAc(b1-4)[Fuc(a1-6)]GlcNAc; conditions: glycan notation: IUPAC condensed, linker removed
# Summary of the method: as §1
# [7] = tested on: Gal(b1-4)GlcNAc(b1-3)Gal(b1-4)GlcNAc(b1-3)Gal(b1-4)GlcNAc(b1-2)[Gal(b1-4)GlcNAc(b1-3)Gal(b1-4)GlcNAc(b1-3)Gal(b1-4)GlcNAc(b1-6)]Man(a1-6)[Gal(b1-4)GlcNAc(b1-3)Gal(b1-4)GlcNAc(b1-3)Gal(b1-4)GlcNAc(b1-2)Man(a1-3)]Man(b1-4)GlcNAc(b1-4)[Fuc(a1-6)]GlcNAc; conditions: glycan notation: IUPAC condensed, linker removed
# Summary of the method: as §1
# [8] = tested on: Gal(b1-4)GlcNAc(b1-3)Gal(b1-4)GlcNAc(b1-3)Gal(b1-4)GlcNAc(b1-3)Gal(b1-4)GlcNAc(b1-2)Man(a1-3)[Gal(b1-4)GlcNAc(b1-3)Gal(b1-4)GlcNAc(b1-3)Gal(b1-4)GlcNAc(b1-3)Gal(b1-4)GlcNAc(b1-2)Man(a1-6)]Man(b1-4)GlcNAc(b1-4)[Fuc(a1-6)]GlcNAc; conditions: glycan notation: IUPAC condensed, linker removed; mutation: R125K
# Summary of the method: as §1
# [9] = tested on: Gal(b1-4)GlcNAc(b1-3)Gal(b1-4)GlcNAc(b1-3)Gal(b1-4)GlcNAc(b1-3)Gal(b1-4)GlcNAc(b1-3)Gal(b1-4)GlcNAc(b1-2)Man(a1-3)[Gal(b1-4)GlcNAc(b1-3)Gal(b1-4)GlcNAc(b1-3)Gal(b1-4)GlcNAc(b1-3)Gal(b1-4)GlcNAc(b1-3)Gal(b1-4)GlcNAc(b1-2)Man(a1-6)]Man(b1-4)GlcNAc(b1-4)GlcNAc; conditions: glycan notation: IUPAC condensed, linker removed
# Summary of the method: as §1
# [10] = tested on: Gal(b1-4)GlcNAc(b1-3)Gal(b1-4)GlcNAc(b1-3)[Gal(b1-4)GlcNAc(b1-3)Gal(b1-4)GlcNAc(b1-6)]GalNAc; conditions: glycan notation: IUPAC condensed, linker removed
# Summary of the method: as §1
# [11] = tested on: Gal(b1-4)GlcNAc(b1-3)Gal(b1-4)Glc; conditions: glycan notation: IUPAC condensed, linker removed
# Summary of the method: as §1
# [12] = tested on: Gal(b1-4)GlcNAc(b1-3)[GlcNAc(b1-6)]Gal(b1-4)GlcNAc; conditions: glycan notation: IUPAC condensed, linker removed
# Summary of the method: as §1
# [13] = tested on: Gal(b1-4)GlcNAc(b1-3)Gal(b1-4)GlcNAc(b1-2)[Gal(b1-4)GlcNAc(b1-3)Gal(b1-4)GlcNAc(b1-6)]Man(a1-6)[Gal(b1-4)GlcNAc(b1-3)Gal(b1-4)GlcNAc(b1-2)Man(a1-3)]Man(b1-4)GlcNAc(b1-4)[Fuc(a1-6)]GlcNAc; conditions: glycan notation: IUPAC condensed, linker removed
# Summary of the method: as §1
# [14] = tested on: Gal(b1-4)GlcNAc(b1-3)Gal(b1-4)GlcNAc; conditions: glycan notation: IUPAC condensed, linker removed
# Summary of the method: as §1
# [15] = tested on: Gal(b1-4)GlcNAc(b1-3)GalNAc; conditions: glycan notation: IUPAC condensed, linker removed
# Summary of the method: as §1
# [16] = tested on: Gal(b1-4)GlcNAc(b1-3)Gal(b1-4)[Fuc(a1-3)]GlcNAc(b1-3)Gal(b1-4)[Fuc(a1-3)]GlcNAc; conditions: glycan notation: IUPAC condensed, linker removed
# Summary of the method: as §1
# [17] = tested on: Gal(b1-4)GlcNAc(b1-2)[Gal(b1-4)GlcNAc(b1-6)]Man(a1-6)[GlcNAc(b1-4)][Gal(b1-4)GlcNAc(b1-2)Man(a1-3)]Man(b1-4)GlcNAc(b1-4)GlcNAc; conditions: glycan notation: IUPAC condensed, linker removed
# Summary of the method: as §1
# [18] = tested on: Gal(b1-4)GlcNAc(b1-6)Gal(b1-4)GlcNAc; conditions: glycan notation: IUPAC condensed, linker removed
# Summary of the method: as §1
# [19] = tested on: Gal(b1-4)GlcNAc(b1-2)Man(a1-6)Man(b1-4)GlcNAc(b1-4)GlcNAc; conditions: glycan notation: IUPAC condensed, linker removed
# Summary of the method: as §1
# [20] = tested on: Gal(b1-4)GlcNAc(b1-3)Gal(b1-4)GlcNAc(b1-3)Gal(b1-4)GlcNAc(b1-2)Man(a1-3)[Gal(b1-4)GlcNAc(b1-3)Gal(b1-4)GlcNAc(b1-3)Gal(b1-4)GlcNAc(b1-2)Man(a1-6)]Man(b1-4)GlcNAc(b1-4)GlcNAc; conditions: glycan notation: IUPAC condensed, linker removed
# Summary of the method: as §1
# Sequence of PILRa (Mus musculus), Q2YSF3 (Q2YSF3 entry or part of it): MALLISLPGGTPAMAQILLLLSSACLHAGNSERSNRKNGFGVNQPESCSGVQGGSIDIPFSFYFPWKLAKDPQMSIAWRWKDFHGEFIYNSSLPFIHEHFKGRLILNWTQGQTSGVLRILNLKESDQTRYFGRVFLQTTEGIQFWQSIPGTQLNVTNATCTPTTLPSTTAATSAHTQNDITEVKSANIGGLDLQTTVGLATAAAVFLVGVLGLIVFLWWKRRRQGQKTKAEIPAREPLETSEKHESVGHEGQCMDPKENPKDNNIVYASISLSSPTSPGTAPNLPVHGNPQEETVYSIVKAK
# Sequence of CHI3L1 (Homo sapiens), P36222 (P36222 whole entry): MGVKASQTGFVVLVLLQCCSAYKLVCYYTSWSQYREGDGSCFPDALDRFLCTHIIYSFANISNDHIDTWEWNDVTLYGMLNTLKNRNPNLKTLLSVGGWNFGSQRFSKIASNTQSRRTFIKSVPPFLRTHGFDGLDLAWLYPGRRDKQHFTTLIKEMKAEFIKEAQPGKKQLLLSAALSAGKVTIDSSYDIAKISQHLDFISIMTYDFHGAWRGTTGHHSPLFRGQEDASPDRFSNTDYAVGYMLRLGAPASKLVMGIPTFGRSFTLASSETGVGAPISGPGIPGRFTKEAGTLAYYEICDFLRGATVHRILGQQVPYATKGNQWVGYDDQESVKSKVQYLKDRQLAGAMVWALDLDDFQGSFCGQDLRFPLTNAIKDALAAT
# Sequence of Neurocan (Homo sapiens), O14594 (O14594 other isoform, or with tags, fused parts or gaps): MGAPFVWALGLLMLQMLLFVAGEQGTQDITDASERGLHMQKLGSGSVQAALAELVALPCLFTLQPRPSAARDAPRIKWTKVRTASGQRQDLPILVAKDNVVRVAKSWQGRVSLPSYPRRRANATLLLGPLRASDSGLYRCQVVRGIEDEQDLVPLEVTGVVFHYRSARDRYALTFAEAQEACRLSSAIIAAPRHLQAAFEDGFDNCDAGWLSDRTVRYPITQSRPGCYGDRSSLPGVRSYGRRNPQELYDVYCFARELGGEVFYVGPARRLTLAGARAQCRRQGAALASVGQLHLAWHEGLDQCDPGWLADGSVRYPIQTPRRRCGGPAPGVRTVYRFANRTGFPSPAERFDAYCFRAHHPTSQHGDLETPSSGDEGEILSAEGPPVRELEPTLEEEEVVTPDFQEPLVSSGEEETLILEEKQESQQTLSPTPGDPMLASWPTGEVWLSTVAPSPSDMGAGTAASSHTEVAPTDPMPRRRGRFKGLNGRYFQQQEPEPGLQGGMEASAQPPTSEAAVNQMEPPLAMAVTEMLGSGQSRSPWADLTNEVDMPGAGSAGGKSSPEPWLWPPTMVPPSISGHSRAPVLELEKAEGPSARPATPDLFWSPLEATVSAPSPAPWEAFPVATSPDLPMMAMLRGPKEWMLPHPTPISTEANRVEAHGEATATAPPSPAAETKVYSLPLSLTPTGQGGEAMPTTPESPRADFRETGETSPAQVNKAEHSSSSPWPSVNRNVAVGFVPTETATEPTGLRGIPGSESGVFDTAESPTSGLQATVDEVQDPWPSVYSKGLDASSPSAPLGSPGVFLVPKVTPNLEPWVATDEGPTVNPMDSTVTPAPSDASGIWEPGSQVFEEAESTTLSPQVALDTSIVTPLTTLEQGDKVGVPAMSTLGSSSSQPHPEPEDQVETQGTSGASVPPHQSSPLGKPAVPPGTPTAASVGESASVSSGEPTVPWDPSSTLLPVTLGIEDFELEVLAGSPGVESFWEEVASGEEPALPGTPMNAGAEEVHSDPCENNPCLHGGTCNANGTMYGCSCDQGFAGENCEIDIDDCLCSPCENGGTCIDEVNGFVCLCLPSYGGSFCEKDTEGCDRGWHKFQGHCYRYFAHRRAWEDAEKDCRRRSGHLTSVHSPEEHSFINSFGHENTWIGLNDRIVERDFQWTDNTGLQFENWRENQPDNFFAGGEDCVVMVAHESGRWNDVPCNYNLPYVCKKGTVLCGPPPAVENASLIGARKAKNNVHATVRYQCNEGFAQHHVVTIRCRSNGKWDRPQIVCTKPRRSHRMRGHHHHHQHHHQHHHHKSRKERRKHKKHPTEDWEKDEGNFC
# Sequence of PILRb (Mus musculus), Q2YSF2 (Q2YSF2 entry or part of it): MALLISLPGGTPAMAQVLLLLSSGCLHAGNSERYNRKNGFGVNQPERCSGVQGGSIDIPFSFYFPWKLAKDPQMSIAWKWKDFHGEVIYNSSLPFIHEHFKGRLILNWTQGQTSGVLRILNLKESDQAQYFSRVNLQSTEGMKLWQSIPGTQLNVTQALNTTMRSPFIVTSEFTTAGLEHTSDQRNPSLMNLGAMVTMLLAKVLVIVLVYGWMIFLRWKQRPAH
# Sequence of Avaren (Actinomycete K97) (chain, as listed by the source): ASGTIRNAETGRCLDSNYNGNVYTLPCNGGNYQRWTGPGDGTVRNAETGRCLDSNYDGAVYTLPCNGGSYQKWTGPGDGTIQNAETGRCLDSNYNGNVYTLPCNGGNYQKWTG
# Sequence of Aggrecan (Rattus norvegicus), NP_071526 (chain, as listed by the source): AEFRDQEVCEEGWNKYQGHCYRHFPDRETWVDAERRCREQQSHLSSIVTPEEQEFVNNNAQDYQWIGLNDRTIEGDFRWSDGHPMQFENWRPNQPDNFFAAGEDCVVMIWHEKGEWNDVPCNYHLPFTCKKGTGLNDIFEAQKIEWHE
# Sequence of Regenerating Gene IV (Homo sapiens), Q9BYZ8 (Q9BYZ8 whole entry, looked up): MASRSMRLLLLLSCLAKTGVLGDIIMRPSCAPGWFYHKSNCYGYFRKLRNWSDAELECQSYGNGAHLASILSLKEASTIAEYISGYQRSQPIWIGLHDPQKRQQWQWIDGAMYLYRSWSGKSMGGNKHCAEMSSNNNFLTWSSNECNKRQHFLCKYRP
# Sequence of wLAT-1A (Homo sapiens), Q01650 (Q01650 whole entry): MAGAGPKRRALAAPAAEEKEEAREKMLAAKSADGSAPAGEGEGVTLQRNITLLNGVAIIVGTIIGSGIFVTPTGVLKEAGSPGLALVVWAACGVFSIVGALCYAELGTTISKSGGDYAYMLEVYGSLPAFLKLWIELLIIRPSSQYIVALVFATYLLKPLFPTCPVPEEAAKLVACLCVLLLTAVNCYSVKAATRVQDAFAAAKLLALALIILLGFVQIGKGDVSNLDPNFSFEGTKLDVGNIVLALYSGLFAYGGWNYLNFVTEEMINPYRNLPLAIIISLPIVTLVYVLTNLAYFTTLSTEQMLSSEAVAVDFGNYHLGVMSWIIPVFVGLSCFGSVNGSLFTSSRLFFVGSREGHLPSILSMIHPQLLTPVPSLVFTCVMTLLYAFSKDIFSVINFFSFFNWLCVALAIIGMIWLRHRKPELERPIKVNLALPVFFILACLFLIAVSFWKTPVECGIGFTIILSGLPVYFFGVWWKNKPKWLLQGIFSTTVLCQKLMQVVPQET
# Sequence of 6RG (Lolium perenne) (chain, as listed by the source): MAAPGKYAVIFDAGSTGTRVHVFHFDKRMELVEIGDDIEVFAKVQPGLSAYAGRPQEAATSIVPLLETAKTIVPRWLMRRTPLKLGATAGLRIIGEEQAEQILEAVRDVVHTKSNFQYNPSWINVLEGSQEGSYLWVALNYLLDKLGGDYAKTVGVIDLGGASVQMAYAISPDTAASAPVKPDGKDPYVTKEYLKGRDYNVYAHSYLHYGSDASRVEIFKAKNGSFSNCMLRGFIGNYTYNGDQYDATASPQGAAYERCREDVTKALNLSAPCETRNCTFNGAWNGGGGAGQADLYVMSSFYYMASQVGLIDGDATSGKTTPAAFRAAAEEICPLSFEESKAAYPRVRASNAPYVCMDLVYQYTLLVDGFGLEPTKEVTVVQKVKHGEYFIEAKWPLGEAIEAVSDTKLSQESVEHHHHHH
substance,measurement,setting,value
"PILRb (Mus musculus), Q2YSF2",glycan array binding signal (z-score),[1],-0.5
same,glycan array binding signal (z-score),[2],-0.023
"Siglec-8 (Homo sapiens), Q9NYZ4",glycan array binding signal (z-score),[1],-0.068
same,glycan array binding signal (z-score),[3],-0.067
same,glycan array binding signal (z-score),[4]; mutation: R125K,-0.113
same,glycan array binding signal (z-score),[5],0.515
same,glycan array binding signal (z-score),[5]; mutation: R125K,2.56
same,glycan array binding signal (z-score),[6],0.69
same,glycan array binding signal (z-score),[7]; mutation: R125K,0.13
same,glycan array binding signal (z-score),[8],0.321
same,glycan array binding signal (z-score),[9],0.483
same,glycan array binding signal (z-score),[10],0.455
same,glycan array binding signal (z-score),[11],-0.209
same,glycan array binding signal (z-score),[12]; mutation: R125K,-0.502
MpAFP RI GFP (Marinomonas primoryensis),glycan array binding signal (z-score),[5],2.61
same,glycan array binding signal (z-score),[13],5.48
same,glycan array binding signal (z-score),[7],3.87
"Aggrecan (Rattus norvegicus), NP_071526",glycan array binding signal (z-score),[2],-0.184
"wLAT-1A (Homo sapiens), Q01650",glycan array binding signal (z-score),[14],-0.343
"Regenerating Gene IV (Homo sapiens), Q9BYZ8",glycan array binding signal (z-score),[15],1.48
"Neurocan (Homo sapiens), O14594",glycan array binding signal (z-score),[11],-0.263
same,glycan array binding signal (z-score),[16],-0.779
6RG (Lolium perenne),glycan array binding signal (z-score),[16],-0.329
"PILRa (Mus musculus), Q2YSF3",glycan array binding signal (z-score),[17],-0.088
same,glycan array binding signal (z-score),[12],-0.283
same,glycan array binding signal (z-score),[18],-0.231
"CHI3L1 (Homo sapiens), P36222",glycan array binding signal (z-score),[19],-0.062
same,glycan array binding signal (z-score),[4],-0.131
same,glycan array binding signal (z-score),[11],-0.106
same,glycan array binding signal (z-score),[18],-0.141
Avaren (Actinomycete K97),glycan array binding signal (z-score),[20],-0.051
same,glycan array binding signal (z-score),[10],-0.016
